Reference: the supplement of paper PMC11732987, “Enantioselective OTUD7B fragment discovery through chemoproteomics screening and high-throughput optimisation” (Communications Chemistry, 2025)

Assays:
Experiment in all cases: log2 ratio of Biotin-Ahx-Ub-VS probe labelling (fragment/DMSO); higher = less target engagement (more negative = stronger competition), active = hit call of the paper (q ≤ 0.05, log2 ratio ≤ -1)
Details in all cases: compound concentration: 200 uM; treatment time: 3 h
USP19 = biological target: T1, USP19 (UniProt O94966)
T1 sequence (whole entry): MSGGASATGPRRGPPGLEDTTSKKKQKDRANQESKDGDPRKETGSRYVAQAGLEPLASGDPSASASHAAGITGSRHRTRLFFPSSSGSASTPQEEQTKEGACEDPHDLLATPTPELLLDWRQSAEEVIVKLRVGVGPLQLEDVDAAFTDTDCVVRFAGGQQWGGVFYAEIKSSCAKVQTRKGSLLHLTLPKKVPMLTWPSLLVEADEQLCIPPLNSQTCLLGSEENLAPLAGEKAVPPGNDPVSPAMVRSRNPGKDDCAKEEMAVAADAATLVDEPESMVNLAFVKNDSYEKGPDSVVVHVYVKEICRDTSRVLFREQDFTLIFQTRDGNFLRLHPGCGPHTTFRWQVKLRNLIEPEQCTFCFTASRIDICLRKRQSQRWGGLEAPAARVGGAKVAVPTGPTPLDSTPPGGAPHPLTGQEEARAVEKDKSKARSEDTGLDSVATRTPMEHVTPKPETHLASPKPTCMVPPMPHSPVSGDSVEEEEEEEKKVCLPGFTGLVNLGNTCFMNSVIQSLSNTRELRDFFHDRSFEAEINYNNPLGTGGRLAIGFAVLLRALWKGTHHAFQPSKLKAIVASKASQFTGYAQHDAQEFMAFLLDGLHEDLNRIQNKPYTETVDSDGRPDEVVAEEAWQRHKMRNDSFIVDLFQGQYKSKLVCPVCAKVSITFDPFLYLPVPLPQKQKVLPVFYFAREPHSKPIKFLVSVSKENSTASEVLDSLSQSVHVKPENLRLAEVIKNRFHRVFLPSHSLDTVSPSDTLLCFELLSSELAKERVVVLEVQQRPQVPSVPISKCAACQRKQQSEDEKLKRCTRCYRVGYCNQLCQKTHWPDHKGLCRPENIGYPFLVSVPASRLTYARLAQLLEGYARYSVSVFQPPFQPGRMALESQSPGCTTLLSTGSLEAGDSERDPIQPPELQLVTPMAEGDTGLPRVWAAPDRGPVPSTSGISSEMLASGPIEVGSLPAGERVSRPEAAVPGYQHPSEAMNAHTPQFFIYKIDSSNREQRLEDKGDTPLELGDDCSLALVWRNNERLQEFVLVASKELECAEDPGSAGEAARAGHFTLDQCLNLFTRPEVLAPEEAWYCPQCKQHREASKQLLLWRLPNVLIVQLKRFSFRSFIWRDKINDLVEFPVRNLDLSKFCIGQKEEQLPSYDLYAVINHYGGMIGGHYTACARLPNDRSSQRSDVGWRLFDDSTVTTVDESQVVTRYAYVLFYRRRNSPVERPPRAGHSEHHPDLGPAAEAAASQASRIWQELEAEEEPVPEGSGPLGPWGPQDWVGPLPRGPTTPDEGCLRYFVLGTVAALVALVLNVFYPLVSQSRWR
Outline: (§1)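 Triplicate samples of HEK293T lysate, 495 µg each, received fragment at 200 µM or vehicle for 3 h, followed by Biotin-Ahx-Ub-VS (0.5 µM final) for 1 h. After NeutrAvidin enrichment of labelled DUBs and LysC/trypsin digestion, peptides were run by diaPASEF LC-MS/MS. The values are average log2 fragment/vehicle ratios from global-median-normalised Spectronaut label-free quantities, tested by unpaired t-test on proteins having ≥2 unique peptides.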

USP24 = USP24 (UniProt Q9UPU5)
Outline: as §1

USP25 = biological target: T2, USP25 (UniProt Q9UHP3)
T2 sequence (whole entry): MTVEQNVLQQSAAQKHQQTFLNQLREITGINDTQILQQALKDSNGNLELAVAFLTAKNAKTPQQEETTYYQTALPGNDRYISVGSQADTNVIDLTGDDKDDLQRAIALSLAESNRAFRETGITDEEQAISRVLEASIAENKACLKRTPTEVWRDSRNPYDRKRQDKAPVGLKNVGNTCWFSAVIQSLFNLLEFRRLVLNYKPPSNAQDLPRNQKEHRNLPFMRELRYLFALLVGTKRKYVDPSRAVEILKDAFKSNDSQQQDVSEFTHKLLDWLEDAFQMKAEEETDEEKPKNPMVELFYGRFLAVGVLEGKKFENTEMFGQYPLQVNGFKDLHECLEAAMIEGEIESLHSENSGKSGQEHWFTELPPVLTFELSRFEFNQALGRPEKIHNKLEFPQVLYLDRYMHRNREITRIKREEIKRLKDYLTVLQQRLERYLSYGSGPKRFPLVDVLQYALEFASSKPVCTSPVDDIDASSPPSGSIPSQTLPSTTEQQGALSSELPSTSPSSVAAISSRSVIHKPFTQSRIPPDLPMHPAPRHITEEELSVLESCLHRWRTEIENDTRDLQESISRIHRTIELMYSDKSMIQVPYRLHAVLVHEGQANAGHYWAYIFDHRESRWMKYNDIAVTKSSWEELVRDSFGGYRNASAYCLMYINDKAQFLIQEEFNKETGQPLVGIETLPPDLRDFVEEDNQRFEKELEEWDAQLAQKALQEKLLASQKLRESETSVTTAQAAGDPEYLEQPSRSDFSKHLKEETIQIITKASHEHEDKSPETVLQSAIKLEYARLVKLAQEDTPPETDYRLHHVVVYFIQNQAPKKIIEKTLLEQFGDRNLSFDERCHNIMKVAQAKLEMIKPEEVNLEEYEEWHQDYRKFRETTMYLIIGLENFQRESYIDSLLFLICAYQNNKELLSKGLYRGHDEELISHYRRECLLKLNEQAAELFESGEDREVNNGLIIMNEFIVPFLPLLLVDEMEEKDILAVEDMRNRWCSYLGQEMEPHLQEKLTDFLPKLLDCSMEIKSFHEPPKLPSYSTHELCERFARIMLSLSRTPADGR
Outline: as §1

USP28 = biological target: T3, USP28 (UniProt Q96RU2)
T3 sequence (whole entry): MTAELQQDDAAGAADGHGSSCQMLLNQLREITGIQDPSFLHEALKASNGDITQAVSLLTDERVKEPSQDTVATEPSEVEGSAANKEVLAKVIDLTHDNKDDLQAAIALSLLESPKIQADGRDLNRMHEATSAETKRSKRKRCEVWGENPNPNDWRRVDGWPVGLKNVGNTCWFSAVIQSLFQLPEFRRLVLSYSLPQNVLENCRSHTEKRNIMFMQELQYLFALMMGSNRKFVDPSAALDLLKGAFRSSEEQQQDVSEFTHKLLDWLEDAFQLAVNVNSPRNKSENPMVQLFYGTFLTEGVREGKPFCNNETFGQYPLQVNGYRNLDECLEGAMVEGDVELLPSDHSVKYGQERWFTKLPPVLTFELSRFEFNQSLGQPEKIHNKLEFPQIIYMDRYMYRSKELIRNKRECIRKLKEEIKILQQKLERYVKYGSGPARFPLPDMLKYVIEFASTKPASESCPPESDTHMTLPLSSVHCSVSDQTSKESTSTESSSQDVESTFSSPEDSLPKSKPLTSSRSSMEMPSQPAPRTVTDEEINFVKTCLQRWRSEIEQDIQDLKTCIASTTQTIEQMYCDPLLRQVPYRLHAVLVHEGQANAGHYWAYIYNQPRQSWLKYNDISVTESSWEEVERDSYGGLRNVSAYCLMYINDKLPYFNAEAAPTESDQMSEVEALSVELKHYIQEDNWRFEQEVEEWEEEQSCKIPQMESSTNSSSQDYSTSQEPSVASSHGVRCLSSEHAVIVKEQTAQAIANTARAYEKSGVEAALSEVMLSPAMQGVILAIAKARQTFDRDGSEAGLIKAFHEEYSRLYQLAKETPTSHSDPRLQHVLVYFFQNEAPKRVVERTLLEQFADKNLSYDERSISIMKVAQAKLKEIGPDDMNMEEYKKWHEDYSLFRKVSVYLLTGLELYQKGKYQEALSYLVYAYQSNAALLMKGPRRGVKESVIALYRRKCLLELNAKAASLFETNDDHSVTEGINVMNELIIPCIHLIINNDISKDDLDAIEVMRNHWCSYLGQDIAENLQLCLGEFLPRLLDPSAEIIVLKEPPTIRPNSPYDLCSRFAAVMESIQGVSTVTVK
Outline: as §1

Measured: log2 ratio of Biotin-Ahx-Ub-VS probe labelling

Sequence of USP24 (Q9UPU5 whole entry): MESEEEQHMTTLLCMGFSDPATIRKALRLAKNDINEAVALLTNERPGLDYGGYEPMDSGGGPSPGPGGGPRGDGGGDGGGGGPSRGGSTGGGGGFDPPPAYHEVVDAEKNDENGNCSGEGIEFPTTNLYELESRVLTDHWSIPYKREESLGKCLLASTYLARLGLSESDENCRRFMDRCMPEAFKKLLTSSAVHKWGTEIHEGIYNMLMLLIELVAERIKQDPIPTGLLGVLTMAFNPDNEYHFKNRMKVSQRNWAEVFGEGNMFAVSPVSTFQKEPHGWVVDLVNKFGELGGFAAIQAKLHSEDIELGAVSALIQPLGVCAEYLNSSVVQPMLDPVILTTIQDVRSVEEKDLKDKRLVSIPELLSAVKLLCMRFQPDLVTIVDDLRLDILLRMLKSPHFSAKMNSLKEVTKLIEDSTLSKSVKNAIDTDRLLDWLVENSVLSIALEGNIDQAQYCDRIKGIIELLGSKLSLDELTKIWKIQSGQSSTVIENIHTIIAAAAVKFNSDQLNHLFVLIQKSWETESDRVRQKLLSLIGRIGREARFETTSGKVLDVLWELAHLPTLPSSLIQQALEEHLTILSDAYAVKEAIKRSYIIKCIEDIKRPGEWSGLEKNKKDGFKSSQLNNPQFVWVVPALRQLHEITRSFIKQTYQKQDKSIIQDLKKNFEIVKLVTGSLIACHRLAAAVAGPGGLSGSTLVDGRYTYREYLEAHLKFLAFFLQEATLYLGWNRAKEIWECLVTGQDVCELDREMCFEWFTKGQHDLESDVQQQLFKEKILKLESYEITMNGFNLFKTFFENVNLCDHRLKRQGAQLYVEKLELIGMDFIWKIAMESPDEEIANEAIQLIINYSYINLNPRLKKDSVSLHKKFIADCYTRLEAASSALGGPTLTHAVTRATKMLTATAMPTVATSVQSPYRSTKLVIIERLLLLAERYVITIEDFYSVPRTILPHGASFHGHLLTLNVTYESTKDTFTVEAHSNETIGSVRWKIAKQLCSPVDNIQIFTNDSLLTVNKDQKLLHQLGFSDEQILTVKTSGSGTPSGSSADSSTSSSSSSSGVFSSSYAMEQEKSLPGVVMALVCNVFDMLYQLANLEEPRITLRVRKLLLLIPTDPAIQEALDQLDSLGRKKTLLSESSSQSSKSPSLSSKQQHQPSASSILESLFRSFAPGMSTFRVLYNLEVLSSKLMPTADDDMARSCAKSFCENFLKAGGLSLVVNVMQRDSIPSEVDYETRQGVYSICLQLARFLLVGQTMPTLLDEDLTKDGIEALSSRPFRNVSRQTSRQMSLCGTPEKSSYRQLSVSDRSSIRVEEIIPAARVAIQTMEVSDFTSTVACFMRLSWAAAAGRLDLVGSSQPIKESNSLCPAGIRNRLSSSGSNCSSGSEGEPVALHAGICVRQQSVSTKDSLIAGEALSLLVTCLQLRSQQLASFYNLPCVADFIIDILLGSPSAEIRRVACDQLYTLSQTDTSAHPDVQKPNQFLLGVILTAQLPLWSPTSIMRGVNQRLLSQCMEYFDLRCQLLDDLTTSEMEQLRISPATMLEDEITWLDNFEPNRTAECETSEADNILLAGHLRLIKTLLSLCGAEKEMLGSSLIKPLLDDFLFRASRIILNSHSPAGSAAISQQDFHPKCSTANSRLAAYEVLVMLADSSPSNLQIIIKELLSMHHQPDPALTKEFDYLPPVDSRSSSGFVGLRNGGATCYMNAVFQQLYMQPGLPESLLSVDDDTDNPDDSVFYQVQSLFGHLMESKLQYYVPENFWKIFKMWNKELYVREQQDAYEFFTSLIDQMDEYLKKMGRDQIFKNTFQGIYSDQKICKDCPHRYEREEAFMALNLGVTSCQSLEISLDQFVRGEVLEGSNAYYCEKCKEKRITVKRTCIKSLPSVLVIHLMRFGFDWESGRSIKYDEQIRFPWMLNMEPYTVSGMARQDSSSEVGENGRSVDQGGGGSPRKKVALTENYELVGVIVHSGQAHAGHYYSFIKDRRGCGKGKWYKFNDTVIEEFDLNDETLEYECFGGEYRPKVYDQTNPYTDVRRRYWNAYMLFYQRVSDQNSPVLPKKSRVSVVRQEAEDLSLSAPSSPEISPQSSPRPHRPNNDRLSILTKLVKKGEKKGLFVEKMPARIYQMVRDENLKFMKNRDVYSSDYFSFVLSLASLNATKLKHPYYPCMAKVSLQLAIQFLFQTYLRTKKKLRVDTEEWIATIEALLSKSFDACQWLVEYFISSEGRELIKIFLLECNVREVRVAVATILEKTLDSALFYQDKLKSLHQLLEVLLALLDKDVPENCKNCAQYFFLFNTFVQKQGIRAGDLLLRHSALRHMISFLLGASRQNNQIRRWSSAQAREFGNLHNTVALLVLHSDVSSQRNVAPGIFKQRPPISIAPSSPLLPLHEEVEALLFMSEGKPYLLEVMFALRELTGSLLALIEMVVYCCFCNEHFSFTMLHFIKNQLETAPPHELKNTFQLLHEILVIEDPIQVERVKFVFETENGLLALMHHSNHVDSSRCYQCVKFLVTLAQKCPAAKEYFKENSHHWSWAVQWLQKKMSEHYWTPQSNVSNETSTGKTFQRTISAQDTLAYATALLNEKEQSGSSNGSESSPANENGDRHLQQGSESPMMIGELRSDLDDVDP

O=C(CCl)N1CCOC2(CCC2)CC1
inactive: USP19 -0.704 | USP24 -0.23 | USP25 -0.448 | USP28 -0.346
